BoNT-A LC inh2 – BoNT/A light chain protease inhibitors, primary screen, biochemical, flow cytometry, MLPCN library. inhibition, % at 10 µM. multiplex microsphere protease substrate cleavage. 360,000 compounds, 0.17% hits. AID 588499, 2011; also: plate controls were buffer without enzyme for full effect and enzyme alone for no effect
Bead autofluor – counter-screen for toxin protease inhibitors: compound fluorescence; compound autofluorescence counterscreen, microsphere flow cytometry; hits give high values; fluorescence intensity (test concentration not listed); 360,000 compounds, 3.1% hits; AID 624483; in the data active = fluorescence intensity above about 16000
Anthrax LF prot – Bacillus anthracis LF protease inhibitors, primary screen, biochemical, multiplex microsphere, MLPCN library; Lethal factor (Bacillus anthracis), P15917; multiplex microsphere protease cleavage assay; inhibition, % at 10 µM; 360,000 compounds, 0.12% hits; AID 588501, 2011; also: plate controls were buffer without enzyme for full effect and enzyme alone for no effect
BoNT F protease – BoNT/F light chain protease inhibitors, primary screen, biochemical, flow cytometry, MLPCN library. Botulinum neurotoxin type F light chain protease (Clostridium botulinum). Multiplex microsphere protease cleavage assay. inhibition, % at 10 µM. 360,000 compounds, 0.22% hits; in the data active = inhibition above about 35%, passing the limit was not always enough; also: plate controls were buffer without enzyme for full effect and enzyme alone for no effect
MazEF act – activators of E. coli MazEF toxin-antitoxin RNase, primary screen, biochemical, fluorescence, uHTS; Endoribonuclease toxin MazF (Escherichia coli (strain K12)), P0AE70; FAM/BHQ RNA-DNA oligo cleavage fluorescence, 5 h; activation, % at 20 µM; 350,000 compounds, 0.32% hits; in the data active = activation above about 50%
Target sequence (P0AE70 whole entry, looked up): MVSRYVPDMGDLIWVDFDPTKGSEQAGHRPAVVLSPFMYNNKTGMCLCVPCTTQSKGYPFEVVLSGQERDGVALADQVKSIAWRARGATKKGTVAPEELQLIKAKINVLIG
Starred values were filed as active, the others as inactive; ? = inconclusive; / = no result shown. A selection: hits, their analogues and other compounds. The true share with any hit is near 3.6%. Rule as the data show it, unless noted: active = inhibition above about 30%; inconclusive = no clear call, values can overlap the other calls; inactive = below that.

SMILES	BoNT-A LC inh2	Bead autofluor	Anthrax LF prot	BoNT F protease	MazEF act
CC1(C(=O)Nc2cccc(Oc3ccccc3)c2)Cc2c(-c3ccc4c(c3)OCO4)ccnc2O1 (centres undefined)	0	3572	1	2	/
CCCC(=O)N1CCC1(C)C(=O)NS(=O)(=O)c1cccc(C)c1 (centres undefined)	0	3869	-4	-2	/
CCOc1ccccc1CN1CCNC(=O)C1CC(=O)NCCCn1cccn1 (centres undefined)	0	5707	-1	-1	7
CN(C)c1ccc(/C=C/c2ccc3ccccc3[n+]2C)cc1	9	2045	-4	-35	11
CC1(C)C(=O)OC(C(=O)c2ccccc2)C(C)(C)C1=O (centres undefined)	3	21463*	0	3	16
COc1ccc(C)cc1NC(=O)COCC(=O)O	0	20410*	0	0	1
CCc1nc2ccc(C(=O)NCCc3c[nH]c4ccccc34)cn2c1N(C)Cc1ccc(N(C)C)cc1	-1	3754	-10	-3	/
CCCc1c(C(=O)N/N=C(\CC)c2ccccc2)nnn1-c1nonc1N	0	3809	-4	-5	2
COc1ccc(N2C(=O)CSC23C(=O)N2CCCc4cccc3c42)cc1 (centres undefined)	0	5932	-9	-13	0
CCCC(C)NC(=O)c1cc(S(=O)(=O)N2CCCCCC2)ccc1OC (centres undefined)	0	7672	-11	2	0
O=C(NC1CCCCC1)N(CCN1CCOCC1)Cc1cc2cc3c(cc2[nH]c1=O)OCCO3	1	19967*	0	-1	-5
CC(=O)n1c2ccccc2c2ccccc21	-1	9822	-1	-12	5
COC(=O)c1cccc2c(C(=O)O)cc(-c3ccccc3)nc12	-1	3369	2	-7	3
COc1cccc(C(=O)NCc2cccnc2)c1	0	10426	-3	-6	-1
COc1ccc(C(O)c2ncc(-c3ccc4ccccc4c3)[nH]2)cc1 (centres undefined)	0	3851	-3	-1	/
COc1ccc(S(=O)(=O)NC2CCc3ccccc32)cc1OC (centres undefined)	-1	3637	-8	8	-4
O=C(N1CCCCC1)N1CCN(C(c2ccccc2)c2ccccc2)CC1	0	2160	0	-6	-3
Cc1ccc(C2CC(=O)c3cnc(N4CCc5ccccc5C4)nc3C2)cc1 (centres undefined)	?	19424*	-3	2	-8
COc1cccc2cc(-c3nc4ccccc4[nH]3)c(=O)oc12	-2	3612	-15	-8	-36
O=C(NCCNC(=O)Oc1cccc2ccccc12)Oc1cccc2ccccc12	1	3789	-1	-3	6
NS(=O)(=O)c1ccc(CCNC(=O)c2cc(-c3ccc(Br)cc3)nc3ccccc23)cc1	0	2467	-1	-6	-10
COc1ccc(NC(=O)CCC(=O)N2CCCC2)c([N+](=O)[O-])c1	2	4836	-4	4	3
CSc1snnc1-c1ccccc1	-2	4106	-9	-16	-2
Cc1cc(C(=O)Nc2nnc(C(F)(F)F)s2)cs1	-1	4653	-6	-3	-2
Cn1ccc2c(-c3ccc(C(N)=O)cc3)cc3c(c21)C1CCC3O1 (centres undefined)	-1	5374	-2	-5	/
SMILES	BoNT-A LC inh2	Bead autofluor	Anthrax LF prot	BoNT F protease	MazEF act
COc1ccccc1CNCC(O)(c1ccc(Cl)cc1)c1ccc(Cl)cc1	?	23819*	-4	-17	-14
Cc1ccc(-c2cc(C(=O)NCc3cccnc3)no2)cc1	9	17516*	-11	10	3
COc1cccc(CNS(=O)(=O)c2c(C)[nH]c(C)c2C(=O)N2CCCCC2)c1	12	2884	10	25	10
Cc1ccc(NC(=O)NC2CCCCCCC2)cc1C	1	4484	1	5	2
Cn1nccc1NC(=O)CC1(CC(=O)O)CCCCC1	/	/	/	/	5
COc1ccc(C(=O)N[C@H](C(=O)OCCCOC(=O)[C@@H](NC(=O)c2ccc(OC)cc2)C(C)C)C(C)C)cc1	-1	3114	-2	-6	1
Cn1cc(CN2CCc3ccccc3C2)c2ccccc21	-3	21029*	1	-4	-1
Cn1cnnc1SCC(=O)NC1CCCN(Cc2ccccc2F)C1 (centres undefined)	-2	6645	-1	-2	10
COCCN(C(=O)COC(=O)c1cc2ccccc2cc1OC)c1c(N)n(Cc2ccccc2)c(=O)[nH]c1=O	?	?	3	-6	-1
Cc1ccc(S(=O)(=O)Cc2c(C)noc2C)cc1	-1	22977*	-10	-4	0
CC(=O)Nc1ccc(Nc2ncnc3c2cnn3-c2cccc(C)c2)cc1	7	19017*	-18	11	-3
O=C(CN1CCOCC1)Nc1ccccc1Cl	-1	6200	5	1	4
COc1ccc(CNc2ccc(S(=O)(=O)N3CCN(C)CC3)cn2)cc1OC	-4	6074	-2	?	5
CCCCN1CC[C@@H]2C=CC[C@H](C(=O)OC)[C@@H]2C1=O	0	3896	-6	-1	80*
COCCNC(=O)CCCCCn1c(=S)[nH]c2ccccc2c1=O	?	22614*	2	1	0
COc1ccc(NC(=O)CC2C(=O)N(C)C(=S)N2Cc2cccs2)cc1 (centres undefined)	-2	10968	0	-21	-1
O=C(c1ccccc1)N1CCn2c(nc3ccccc32)C1	?	19484*	1	4	8
COC(=O)c1[nH]c2cccc(OC)c2c1NC(=O)CN(C)CC1OCCO1	-1	16319*	-12	-2	-5
CC(=O)c1cccc(S(=O)(=O)N(CCCO)Cc2cc3ccc(C)cc3[nH]c2=O)c1	-6	24495*	0	-7	0
COc1ccc(CN=CC2=C(O)CNC2=O)cc1	0	4738	1	4	4
CC(Sc1ccccn1)C(=O)Nc1ccccc1 (centres undefined)	0	20487*	-4	0	12
CC1(C(=O)NC2CCc3ccccc32)CCN1CCc1ccccc1 (centres undefined)	0	3480	-9	-4	/
Cc1ccc(-c2ccc(/C=C/C(=O)c3ccccc3)o2)cc1	44*	2633	19	7	-22
CSC1=N/C(=C\c2ccccc2)C(=O)N1C	3	21913*	-11	3	-2
CCOC(=O)c1c(N)nn(C(=O)C(C)C)c1-c1ccc(OC)cc1	0	16326*	-2	1	-3
COc1cc(CNc2ccc(C)c(C)c2)cc(OC)c1OC	-4	17356*	-6	-9	-12
